The record followed here is PubChem BioAssay.

“And” between values parts separate entries of the source, which are not always exact repeats. Identical values can stand only once. The source made the active and inactive calls.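 The calls were made as follows, unless noted: active = thallium flux through the channel raised or lowered by more than 3 SD from vehicle-only wells, actives on both sides; inactive = the rest.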

Assay [1] in a line: P. berghei load reduction in hepatocytes – cell-based, HepG2, luciferase luminescence, HepG2 viability, primary screen (AID 624349; in the data active = parasite load remaining mostly below about 12%, no sharp cut-off; inactive = mostly above about 10%;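 also: 100% = mean of DMSO negative control wells on the same plate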). The settings on record: P. berghei liver stage in HepG2, luciferase luminescence, concentration not given here; parasite load remaining: stronger effect = lower value; viability: measured here: HepG2 viability without parasites.
Assay [2] is described as follows: signal quenchers or enhancers, Cy5 substrate/SSB – biochemical, NIH Clinical Collection, E. coli SSB, artefact control for HCV NS3 helicase inhibitor project (AID 743268; call rule not given here). The settings on record: Cy5-oligo bound E. coli SSB, fluorescence interference.
Assay [3] has as its system Hepatitis C virus NS3 helicase. In words: blockers of NS3h binding to DNA – biochemical, fluorescence polarization, NIH Clinical Collection, primary screen (AID 743270; call rule not given here). The conditions noted are these: NS3 helicase binding to Cy5-dT15 DNA, stronger effect = higher value, concentration not given here.
In assay [4] the target is Single-stranded DNA-binding protein (Escherichia coli (strain K12)) (UniProt P0AGE0). Description: SSB-ssDNA binding inhibitors – biochemical, fluorescence polarization, NIH Clinical Collection, counter-screen for HCV NS3 helicase inhibitor project (AID 743271; in the data active = inhibition above about 28%). The conditions noted are these: E. coli SSB-DNA binding, stronger effect = higher value, concentration not given here.
Assay [5] in a line: compounds distorting NS3 helicase fluorescence signal – biochemical, NIH Clinical Collection, artefact control for HCV NS3 helicase inhibitor project (AID 743272; call rule not given here;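 also: HCV NS3 helicase with a Cy5 labelled single stranded DNA probe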). The conditions noted are these: fluorescence interference counterscreen, HCV NS3 helicase assay; stronger effect = lower value.
Assay [6] has as its system Neuropilin-2 / VEGF-C interaction (human). Description: small molecules blocking Neuropilin-2/VEGF-C interaction – biochemical, microplate binding format, z-score (AID 743281; call rule not given here). The conditions noted are these: microplate NRP2/VEGF-C binding assay; stronger effect = lower value.
Assay [7] in a line: modulation of C. elegans fzo-1 (AID 1259413; call rule not given here;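 also: fzo-1 mutant C. elegans worms in liquid wells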). The settings on record: C. elegans fzo-1 modulator screen, mean read-out; stronger effect = higher value.
The subject of assay [8] is F380Y. Description: BK channel mutant inhibitors and activators – cell-based, U2OS BacMam, thallium flux, beta subunits, selectivity assay, profiling panel (AID 1259406).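 Also: initial slope of Thallos dye fluorescence rise after thallium is added; log ratio against the mean of 0.3% DMSO vehicle wells on the same plate.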 The conditions noted are these: U2OS BacMam BK variants, at 30 µM.
Assay [9] concerns F380Y/beta1. The assay is described as above. The conditions noted are these: U2OS BacMam BK variants, at 30 µM.
The test system of assay [10] is F380Y/beta2Delta. The description is as above. The settings on record: U2OS BacMam BK variants, at 30 µM.
The subject of assay [11] is F380Y/beta4. Described as above. The conditions noted are these: U2OS BacMam BK variants, at 30 µM.
Assay [12] has as its target Calcium-activated potassium channel subunit alpha-1 (Homo sapiens) + Leucine-rich repeat-containing protein 26 (Homo sapiens) (UniProt Q12791+Q2I0M4). Described as above. The settings on record: U2OS BacMam BK variants, F380Y/Slo1WT/gamma1, at 30 µM.
Assay [13] relates to R275C. The description is as above. The conditions noted are these: U2OS BacMam BK variants, at 30 µM.
Assay [14] concerns R275C/beta1. Described as above. The settings on record: U2OS BacMam BK variants, at 30 µM.
Assay [15] deals with R275C/beta2Delta. Described as above. The conditions noted are these: U2OS BacMam BK variants, at 30 µM.
The subject of assay [16] is R275C/beta4. The assay is described as above. The conditions noted are these: U2OS BacMam BK variants, at 30 µM.
Assay [17] deals with R275C/Slo1WT/beta2. The assay is described as above. The conditions noted are these: U2OS BacMam BK variants, at 30 µM.
The nature of assay [18]: viability loss with induced miR-34 in A549 – imaging, A549 dox-inducible miR-34, nuclei and caspase counts, primary screen (AID 1347080;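 active = compounds whose cell count with miR-34 switched on is under 0.7 times the count with it off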). The conditions noted are these: A549 miR-34 inducible, Hoechst nuclei count, 48 h.
Assay [19] can be described thus: galactose survival enhancers in mitochondrial complex I cybrids – cell-based, galactose medium, ATP luminescence, primary screen (AID 1645843;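 active = z-score of at least 1.8 in each of two replicates, scored against plate mean and spread of sample wells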;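 also: positive z means more ATP and so rescue of galactose-driven cybrid death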). The settings on record: complex I mutant cybrid cells, 72 h, stronger effect = higher value.

Sequence of Calcium-activated potassium channel subunit alpha-1 (Homo sapiens) + Leucine-rich repeat-containing protein 26 (Homo sapiens) (Q2I0M4 whole entry, looked up, one chain of several): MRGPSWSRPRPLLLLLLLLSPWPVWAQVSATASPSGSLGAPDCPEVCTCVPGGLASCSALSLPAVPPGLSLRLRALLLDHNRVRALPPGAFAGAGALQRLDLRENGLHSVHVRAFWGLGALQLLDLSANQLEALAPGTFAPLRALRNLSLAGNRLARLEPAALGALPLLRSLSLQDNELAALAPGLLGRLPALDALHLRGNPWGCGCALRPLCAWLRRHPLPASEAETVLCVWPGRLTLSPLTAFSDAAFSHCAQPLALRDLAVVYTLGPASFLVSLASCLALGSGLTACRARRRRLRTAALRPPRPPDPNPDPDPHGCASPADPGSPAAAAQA

The term viability denotes the share of living cells, or the viability signal relative to a control. The term inhibition denotes the relative decrease from the control value, in per cent. For `CCC1=C[C@H]2CN(C1)Cc1c([nH]c3ccccc13)[C@@](C(=O)OC)(c1cc3c(cc1OC)N(C)[C@H]1[C@@](O)(C(=O)OC)[C@H](OC(C)=O)[C@]4(CC)C=CCN5CC[C@]31[C@@H]54)C2`, the parasite load remaining in [1] was 32.2% (inactive). In assay [1], this molecule displayed a viability of 76.8%. Further, the fluorescence ratio in assay [2] was 0.8 (active); in assay [5] it was 0.78 (active). Further, the figures for the inhibition in assay [3] and in [4] were -1.98% (inactive) and 9.91% (inactive), respectively. Moreover, the z-score in [6] was 1.48 (inactive). For the same molecule, the mean signal in [7] was 244 (inactive). In addition, the log fold change Tl+ flux in assay [8] is 0.0913 (inactive); in assay [9], 0.0236 (inactive); in assay [10], 0.0207 (inactive); in assay [11] it was 0.0427 (inactive); in [12], -0.0112 (inactive); in [13] it was -0.149 (active). Also, the log fold change Tl+ flux in assay [14] is 0.0456 (inactive); in assay [15], 0.0329 (inactive); in [16], 0.0723 (inactive); in assay [17], 0.104 (active).

On to `O=C1c2c(O)cc(O)cc2O[C@H](c2ccc(O)c(O)c2)[C@@H]1O`, for which the parasite load remaining in assay [1] is 102% (inactive). The viability in assay [1] is 72.9%. Further, the fluorescence ratio in assay [2] and in assay [5] was 1.01 (inactive) throughout. Further, the inhibition in assay [3] is -0.4% (inactive); in assay [4] it was -1.64% (inactive). Besides, the z-score in [6] was -0.585 (inactive). For the same molecule, the mean signal in assay [7] is 251 (inactive). Also, the log fold change Tl+ flux in [8] was -0.0094 (inactive); in assay [9] it was 0.0164 (inactive); in [10], 0.0588 (inactive); in assay [11] it was -0.00507 (inactive); in assay [12] it was -0.00714 (inactive); in [13] it was -0.0635 (inactive). Further, the log fold change Tl+ flux was 6.5e-05 (inactive) in assay [14], 0.0295 (inactive) in assay [15], -0.031 (inactive) in [16] and -0.00661 (inactive) in [17].

Turning to `COc1cc(/C=C/c2ccc(O)cc2)cc(OC)c1`, in assay [1], the parasite load remaining is 117% (inactive). In addition, in [1], the viability was determined as 70.6%. In addition, the figures for the fluorescence ratio in assay [2] and in [5] were 0.96 (inactive) and 0.99 (inactive), respectively. Besides, the inhibition is 5.94% (inactive) in assay [3] and 9.14% (inactive) in assay [4]. In assay [6], the z-score is -1.34 (inactive). Further, the mean signal in assay [7] was 227 (inactive). Further, the log fold change Tl+ flux in assay [8] is -1.03 (active); in assay [9] it was -0.986 (active); in assay [10] it was -1.01 (active); in assay [11], -0.813 (active); in assay [12] it was -0.744 (active); in assay [13], -0.927 (active). Further, the log fold change Tl+ flux in assay [14] is -0.11 (active); in assay [15] it was -0.000996 (inactive); in assay [16], 0.05 (inactive); in assay [17] it was -0.108 (active).

`O=c1[nH]c2ccccc2c2ccccc12`: the fold change in assay [18] (stronger effect = lower value, cell number ratio, induced over uninduced) was 0.926 (inactive) and 0.97 (inactive); in [18] (measured here: relative caspase fold change +Dox/-Dox), 0.939 and 0.926. Moreover, the cell count was 7660 and 2830 in [18] (measured here: total cells with miR-34 induction, stronger effect = lower value); 8280 and 2920 in assay [18] (measured here: total cells without miR-34 induction). Also, the z-score in assay [19] is 0.885 (inactive). Moreover, the log fold change Tl+ flux in [8] is 0.027 (inactive); in assay [9] it was 0.0377 (inactive); in [10], 0.0285 (inactive); in [11], 0.0704 (inactive); in assay [12], -0.0148 (inactive); in assay [13] it was 0.0279 (inactive). In addition, the log fold change Tl+ flux in [14] was -0.057 (inactive); in assay [15] it was 0.0385 (inactive); in assay [16] it was -0.0579 (inactive); in assay [17] it was -0.0287 (inactive).
